Results on 60 compounds are retold here after ChEMBL document CHEMBL1157539, “Thousands of chemical starting points for antimalarial lead identification” (Nature, 2010).

The term Inhibition denotes the change of the read-out against control, counted positive when it falls.

Format in all cases: functional
In assay [1] the test system is Plasmodium falciparum. Kind of assay: GSK_TCMDC: Inhibition of Plasmodium falciparum 3D7 in whole red blood cells, using parasite LDH activity as an index of growth. Test compounds present at 2uM.
Assay [2] relates to Plasmodium falciparum. Kind of assay: GSK_TCMDC: Inhibition of Plasmodium falciparum Dd2 in whole red blood cells, using parasite LDH activity as an index of growth. Test compounds present at 2uM.
The next assay concerns HepG2. Kind of assay: GSK_TCMDC: Percent inhibition of human HepG2 cell line. Test compounds present at 10uM.

Turning to `Cl.O=c1cc(NCCCNCc2ccc(Cl)c(Cl)c2)[nH]c2ccc(Cl)cc12`, the Inhibition with Plasmodium falciparum [1] is on record as 100%; in the assay with Plasmodium falciparum [2], 54%; in the assay on HepG2 it was 11%.
The like results for `CC(C)(CNCc1ccc(F)c(F)c1)c1nc(-c2ccnc(N)n2)c(-c2ccc(Cl)c(O)c2)[nH]1.Cl` were, in that order, 99%, 79% and 41%.
Taken in the same sequence, the figures for `Cc1ccc(/C=C/C(=O)NCCCCCN2CCCN(C(=O)Nc3ccc(Cl)c(Cl)c3)CC2)cc1` were 95%, 1% and 24%.
The like results for `CCCCOc1c(CCNCCCCNCCc2cc(F)c3ccccc3c2OCCCC)cc(F)c2ccccc12.CS(=O)(=O)O` were, in that order, 96%, 78% and 97%.
In the case of `COc1cc([N+](=O)[O-])ccc1NC(=O)c1cc(Cl)ccc1O`, the Inhibition with Plasmodium falciparum [1] turned out to be 87%; in the assay with Plasmodium falciparum [2], 100%; with HepG2 it was 92%.
The like results for `CC(C)c1ccc(NC(=O)c2ccc(NCCCN(C)Cc3ccccc3)c([N+](=O)[O-])c2)cc1` were, in that order, 100%, 35% and 21%.
On to `Cc1[nH]c(C)c(-c2ccc(CCc3ccc(F)cc3F)cc2)c(=O)c1Cl`, for which the Inhibition is given as 98% in the assay with Plasmodium falciparum [1], 97% in the assay on Plasmodium falciparum [2] and 5% with HepG2.
Taken in the same sequence, the figures for `CC(C)Oc1cc2c(cc1NS(=O)(=O)c1ccc(-c3ccc(Cl)cc3)cc1)CCN(C)CC2.Cl` were 99%, 65% and 100%.
The like results for `Cc1ccccc1C1CCN(C2CCC(NC(=O)/C=C/c3ccc(C(F)(F)F)cc3)CC2)CC1` (stereo not given) were, in that order, 95%, 19% and 64%.
The like results for `COc1cc(Nc2ccnc3cc(-c4nccs4)ccc23)ccc1OCCCc1nc2ccccc2[nH]1.Cl` were, in that order, 100%, 68% and 100%.
As to `Cc1ccc(C(=O)Nc2cc(C(F)(F)F)cc(C(F)(F)F)c2)cc1[N+](=O)[O-]`, the Inhibition is recorded as 100% in the assay with Plasmodium falciparum [1], 61% in the assay with Plasmodium falciparum [2] and 17% in the assay with HepG2.
The like results for `c1ccc2c(c1)ncc1c3ccccc3[nH]c21` were, in that order, 95%, 36% and 0%.
Turning to `CC(O)C1CCCCN1C(=O)c1ccc(-c2ccc(-c3nc4cc(F)ccc4[nH]3)cc2)cc1` (stereo not given), the Inhibition is given as 100% in the assay on Plasmodium falciparum [1], 99% in the assay with Plasmodium falciparum [2] and 43% in the assay with HepG2.
On to `C[C@@H](CC1CCCCC1)NCc1cccc(NS(=O)(=O)c2ccc(O)c(-c3ccno3)c2)c1.Cl`, for which the Inhibition in the assay with Plasmodium falciparum [1] is recorded as 88%; with Plasmodium falciparum [2], 4%; in the assay with HepG2, 0%.
Taken in the same sequence, the figures for `N#Cc1cc(C(=O)c2cc(Br)ccc2O)cn(-c2cc(Cl)cc(Cl)c2)c1=O` were 98%, 35% and 42%.
In the case of `Cl.N=C(N)Nc1ccc(OCCCCCOc2ccc(NC(=N)N)cc2)cc1`, the Inhibition is recorded as 99% in the assay with Plasmodium falciparum [1], 100% in the assay on Plasmodium falciparum [2] and 12% in the assay on HepG2.
Take `CCNc1cc(C)nc(Nc2ccc(NC(=O)c3ccc(OC)c(OC)c3)cc2)n1`: the Inhibition was 100% in the assay with Plasmodium falciparum [1], 65% with Plasmodium falciparum [2] and 19% in the assay on HepG2.
Turning to `O=C(NC1CCCc2ccccc21)[C@@H]1CCCN1C(=O)c1ccc(O)c(-c2cccc([N+](=O)[O-])c2)c1` (stereo not given in full), the Inhibition with Plasmodium falciparum [1] is 99%; in the assay on Plasmodium falciparum [2] it was 99%; with HepG2 it was 0%.
On to `NC(=O)COc1cccc2c1CCN(CCN1CCC(NC(=O)c3ccc(-c4ccc(Cl)cc4)cc3)CC1)C2`, for which the results for the Inhibition in the assay with Plasmodium falciparum [1], in the assay with Plasmodium falciparum [2] and in the assay on HepG2 were 92%, 6% and 44%, respectively.
Taken in the same sequence, the figures for `COc1ccc(Nc2nc(NC3CCCC3)cc(-c3ccc(OC)cc3)n2)cc1` were 86%, 15% and 12%.
The like results for `COc1c(C2=CCN(CCCCNC(=O)c3ccc(-c4ccc(C#N)cc4)cc3)CC2)c(C)cc2c1C(C)(C)CCC2(C)C` were, in that order, 92%, 88% and 18%.
With `COc1cc(F)c2ncc(Cl)c(C(O)CN3CCC(NC(=O)c4ccc5c(c4)NC(=O)CS5)CC3)c2c1.Cl` (stereo not given), the Inhibition with Plasmodium falciparum [1] is given as 98%; in the assay on Plasmodium falciparum [2] it was 68%; in the assay with HepG2, 15%.
Taken in the same sequence, the figures for `O=C(c1ccc(F)cc1)N1CCOC(CCN2CCC(c3ccccc3)CC2)(c2ccc(Cl)c(Cl)c2)C1` (stereo not given) were 88%, 84% and 29%.
Regarding `Cc1nc(NCCc2c[nH]cn2)cc(NCc2ccccc2)n1`, the Inhibition amounted to 100% with Plasmodium falciparum [1], 5% in the assay with Plasmodium falciparum [2] and 5% with HepG2.
With `CCc1cn2c3c(cc(C(=O)N[C@@H](Cc4cccc(F)c4)[C@H](O)CNC4CCCCC4)cc13)N(C)S(=O)(=O)CC2.O=CO`, the Inhibition with Plasmodium falciparum [1] came to 99%; with Plasmodium falciparum [2] it was 99%; with HepG2 it was 5%.
In the case of `COc1ccc(C(=O)NCC(C)(C)c2nc(-c3ccc(Cl)c(O)c3)c(-c3ccncc3)[nH]2)cc1OCCN(C(C)C)C(C)C.Cl`, the values for the Inhibition in the assay on Plasmodium falciparum [1], with Plasmodium falciparum [2] and in the assay with HepG2 were 100%, 96% and 62%, respectively.
As to `Cc1cc(C(=O)Nc2ccc(-c3ccccc3)cc2)no1`, the Inhibition in the assay on Plasmodium falciparum [1] was found to be 90%; in the assay on Plasmodium falciparum [2] it was 94%; with HepG2, 6%.
As for `O=C(O)C(F)(F)F.OCC1CCN(Cc2ccc(-c3ccc(-c4nc5cc(F)ccc5[nH]4)s3)cc2)CC1`, the Inhibition in the assay with Plasmodium falciparum [1] was 100%; in the assay on Plasmodium falciparum [2], 98%; in the assay with HepG2, 14%.
Taken in the same sequence, the figures for `CCCCCCNCCOc1ccc(-c2nc(-c3ccccc3)c(-c3ccccc3)[nH]2)cc1` were 98%, 39% and 14%.
Taken in the same sequence, the figures for `O=C(/C=C/c1ccc(Cl)c(Cl)c1)NCCCCCN1CCC(NC(=O)Nc2ccc(Cl)cc2Cl)CC1` were 91%, 33% and 96%.
The like results for `COc1cc(-n2c(CN3CCCC3)nc3cc(-c4ccc(Cl)cc4)sc3c2=O)ccc1OCCN1CCCC1.O=C(O)C(F)(F)F` were, in that order, 94%, 90% and 66%.
Take `Cc1cc(N2CCCN(C)CC2)nc(Nc2ccc(Cl)cc2)n1`: the results for the Inhibition in the assay on Plasmodium falciparum [1], in the assay with Plasmodium falciparum [2] and with HepG2 were 96%, 11% and 8%, respectively.
Take `O=C(Nc1ccc(-c2nc3ccccc3[nH]2)cc1)c1ccc(S(=O)(=O)N2CCCCCC2)cc1`: the Inhibition in the assay with Plasmodium falciparum [1] was 97%; with Plasmodium falciparum [2], 21%; in the assay with HepG2 it was 8%.
As to `CN(C(=O)c1cc2c(-c3cncnc3)cccc2[nH]1)c1ccccc1`, the Inhibition in the assay on Plasmodium falciparum [1] is 92%; in the assay on Plasmodium falciparum [2], 99%; in the assay with HepG2 it was 1%.
Taken in the same sequence, the figures for `CC(C(=O)Nc1ccc(Br)cc1Br)N1CCN(C(=O)c2ccco2)CC1` (stereo not given) were 91%, 84% and 3%.
Taken in the same sequence, the figures for `CCOc1cc(CC)ccc1C1CCN(CCN2CCC(CNC(=O)c3ccc(-c4ccc(C#N)cc4)cc3)CC2)CC1` were 89%, 100% and 53%.
For `Cc1nccc2c(NC(=O)N[C@@H]3CCN(c4ncc(C(F)(F)F)cc4Br)C3)cccc12.Cl`, the Inhibition is reported as 96% in the assay on Plasmodium falciparum [1], 27% in the assay with Plasmodium falciparum [2] and 21% with HepG2.
Taken in the same sequence, the figures for `N#CCCN1CCN(Cc2cccc(-c3ccc(-c4nc5cc(C(F)(F)F)ccc5[nH]4)cc3)c2)CC1.O=C(O)C(F)(F)F` were 100%, 63% and 23%.
Taken in the same sequence, the figures for `C=C[C@H]1CN(CCCCCCC)CC[C@H]1CCN(C)c1ccnc2ccc(OC)cc12.O=C(O)C(=O)O` were 97%, 93% and 22%.
The like results for `CSc1ccc(CN2CCC(CNC(=O)c3cc(-c4ccccc4F)cs3)C2)cc1.O=C(O)C(F)(F)F` (stereo not given) were, in that order, 90%, 13% and 32%.
For the compound `O=C(NCCN1CCCC1)c1cccc(-c2ccc(-c3nc4cc(C(F)(F)F)ccc4[nH]3)cc2)c1`, the Inhibition in the assay with Plasmodium falciparum [1] turned out to be 100%; in the assay on Plasmodium falciparum [2] it was 99%; in the assay on HepG2, 34%.
Taken in the same sequence, the figures for `COc1ccc2ncc(C#N)c(CCN3CCC(NCc4cnc5c(c4)OCCO5)CC3)c2n1.Cl` were 91%, 24% and 3%.
On to `COc1ccc2nccc(C(=O)NC3CCC(CCN4CCc5cc(C#N)ccc5C4)CC3)c2c1.Cl` (stereo not given), for which the Inhibition is listed as 97% in the assay on Plasmodium falciparum [1], 1% with Plasmodium falciparum [2] and 12% with HepG2.
As to `N#Cc1c(N2CCN(c3ccc(F)cc3)CC2)nc(N)c2c(N)nc3c(c12)CC(=O)N3C1CC1`, the values for the Inhibition in the assay on Plasmodium falciparum [1], with Plasmodium falciparum [2] and in the assay with HepG2 were 95%, 82% and 2%, respectively.
Taken in the same sequence, the figures for `CCc1ccc(NC(=O)c2ccc(CN3CCCN(Cc4cccc(Cl)c4)CC3)cc2)cc1.O=C(O)C(F)(F)F` were 84%, 2% and 50%.
The like results for `COc1ccc(OCC(=O)Nc2nc(-c3ccc(OC)cc3)c(C)s2)cc1` were, in that order, 100%, 87% and 0%.
For the compound `CC(=O)N(C)C1CCN(Cc2ccc(-c3ccc(-c4nc5cc(F)ccc5[nH]4)s3)cc2)C1.O=C(O)C(F)(F)F` (stereo not given), the Inhibition in the assay with Plasmodium falciparum [1] was 98%; with Plasmodium falciparum [2], 22%; in the assay on HepG2, 46%.
As to `COc1ccc2ncc(Cl)c([C@H](O)CN3CCC(NCc4cc5c(cn4)OCCO5)CC3)c2c1.Cl`, the Inhibition stood at 100% with Plasmodium falciparum [1], 100% in the assay with Plasmodium falciparum [2] and 10% in the assay with HepG2.
In the case of `CCOC(=O)c1c(CSc2ccccc2)oc2cc(CN(C)C)c(O)c(Cl)c12`, the results for the Inhibition in the assay with Plasmodium falciparum [1], with Plasmodium falciparum [2] and in the assay with HepG2 were 99%, 70% and 12%, respectively.
The like results for `O=C(NCc1cccs1)[C@H](Cc1ccccc1)Nc1ccnc(NCCc2ccccc2)n1.O=C(O)C(F)(F)F` were, in that order, 85%, 59% and 0%.
For `CC(Nc1ncc(-c2ccsc2)c(-c2nccs2)n1)c1ccc2c(c1)OCCO2` (stereo not given), the Inhibition with Plasmodium falciparum [1] came to 81%; in the assay on Plasmodium falciparum [2], 66%; in the assay on HepG2, 14%.
The like results for `CCNc1cc(C(=O)N[C@@H](Cc2ccccc2)[C@H](O)CN[C@H](C)C(C)(C)C)cc(N2CCCCS2(=O)=O)c1.Cl` were, in that order, 95%, 41% and 4%.
With `CC(Cc1ccc(NC(=O)c2ccc(CNCCCCc3ccccc3)cc2)cc1)NCCc1cccc(Cl)c1.Cl` (stereo not given), the results for the Inhibition with Plasmodium falciparum [1], in the assay on Plasmodium falciparum [2] and in the assay with HepG2 were 100%, 96% and 100%, respectively.
As for `Cc1noc(C)c1-c1cccc(C(=O)NC2CCN(CCNC(=O)C(c3ccccc3)c3ccccc3)CC2)c1.O=C(O)C(F)(F)F`, the Inhibition in the assay on Plasmodium falciparum [1] was found to be 85%; with Plasmodium falciparum [2] it was 74%; in the assay on HepG2 it was 27%.
Taken in the same sequence, the figures for `CS(=O)(=O)Nc1ccc(-c2ccc3ccnc(N)c3c2)cc1.O=C(O)C(F)(F)F` were 85%, 75% and 31%.
Consider `c1ccc(Oc2ccc(Nc3ccnc4cc(-c5ccc(CNCCN6CCOCC6)o5)ccc34)cc2)cc1`, for which the Inhibition in the assay on Plasmodium falciparum [1] was 99%; in the assay with Plasmodium falciparum [2] it was 99%; in the assay with HepG2 it was 20%.
In the case of `CC(C)c1cccc(OCC2CCN(c3ncc(C(=O)Nc4ccccc4)cc3Cl)CC2)c1`, the Inhibition in the assay with Plasmodium falciparum [1] is 89%; with Plasmodium falciparum [2], 88%; with HepG2, 9%.
Taken in the same sequence, the figures for `CC(=O)Nc1ccc(COc2ccc(Nc3ccnc4cc(-c5ccccn5)ccc34)cc2)cc1.Cl` were 99%, 94% and 99%.
Take `CNC(=O)COc1cc(C)c(C2CCN(CCCCNC(=O)c3ccc(-c4ccc(C(F)(F)F)cc4)cc3)CC2)cc1C`: the results for the Inhibition in the assay on Plasmodium falciparum [1], in the assay on Plasmodium falciparum [2] and with HepG2 were 100%, 72% and 38%, respectively.
As to `Cc1cc(C(=O)NCc2ccc(-c3c(C)noc3C)cc2)n(-c2ccc(Cl)cc2)n1`, the Inhibition with Plasmodium falciparum [1] is 100%; in the assay on Plasmodium falciparum [2] it was 98%; in the assay on HepG2 it was 0%.
